The results in this text go back to PubChem BioAssay (EPA / NIEHS).

The AC50 is the midpoint of the concentration-response curve, whichever way the signal moves.

Experiment [1] addresses Paired box protein Pax-6 (Homo sapiens) (UniProt P26367). Kind of experiment: ATG_Pax6_CIS: Attagene CIS-FACTORIAL HepG2 Assay for human Paired Box 6 (PAX6) (AID 2282956). To be noted: HepG2 CIS-FACTORIAL PAX6 reporter transcription, RNA readout; actives raise or lower the signal. The method in brief:
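Fluorescent RT-PCR products separated by capillary electrophoresis report PAX6-linked promoter mRNA in HepG2 cells 24 h post-dose. Curves fitted bidirectionally, DMSO as negative control.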

Experiment [2] is described as follows: ATG_PXRE_CIS: Attagene CIS-FACTORIAL HepG2 Assay for human Pregnane X Receptor Element (PXRE) (AID 2282957). The note with it: HepG2 Attagene CIS-FACTORIAL PXRE reporter, mRNA; actives raise or lower the signal. The method in brief: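 Endogenous transcription factor activity in HepG2 was gauged through induction of reporter mRNA driven by a cis-regulating promoter element, sampled 24 h post-treatment. Activity was fitted in both directions against DMSO negative control.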

The nature of experiment [3]: ATG_RORE_CIS: Attagene CIS-FACTORIAL HepG2 Assay for human RAR-related Orphan Receptor Element (RORE) (AID 2282959). To be noted: HepG2 Attagene cis-factorial RORE reporter, mRNA; actives raise or lower the signal. The method in brief: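 Cells were HepG2 carrying transfected cis-regulated reporter constructs, dosed for 24 hours. Total RNA was reverse-transcribed and reporter cDNA amplified, fluorescently labeled and sized by capillary electrophoresis. Activity was fitted bidirectionally relative to DMSO.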

Experiment [4] can be described thus: ATG_Sox_CIS: Attagene CIS-FACTORIAL HepG2 Assay for human SRY-box transcription factor (SOX) (AID 2282960). To be noted: HepG2 Attagene cis-factorial SOX reporter, mRNA; actives raise or lower the signal. In short, it runs like this:
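Transient MRTU transfection of HepG2; 24 h compound incubation; TriZol RNA, oligo(dT) RT, PCR, 6-FAM primer extension, HpaI cut, CE. Bidirectional fit, DMSO = baseline.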

Experiment [5] deals with Transcription factor Sp1 (Homo sapiens) (UniProt P08047). Kind of experiment: ATG_Sp1_CIS: Attagene CIS-FACTORIAL HepG2 Assay for human Specificity Protein 1 (Sp1) (AID 2282961). The note with it: HepG2 Sp1 cis-reporter transcription, actives raise or lower the signal. In short, it runs like this: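 Endogenous Sp1 activity was gauged in human liver HepG2 cells bearing transfected reporter units under a cis-regulating promoter. After 24 h dosing, reporter mRNA was quantified by RT-PCR with capillary electrophoresis, and activity fitted bidirectionally versus DMSO.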

Experiment [6] in a line: ATG_SREBP_CIS: Attagene CIS-FACTORIAL HepG2 Assay for human Sterol Regulatory Element Binding (SREBP) (AID 2282962). To be noted: HepG2 Attagene cis-factorial SREBP reporter, mRNA; actives raise or lower the signal. The method in brief: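 Endogenous factor activity is measured in HepG2 through multiplexed reporter units under cis-element control. Following a 24 h incubation, reporter transcripts are reverse-transcribed, PCR-amplified and sized by capillary electrophoresis; activity is fitted in both directions relative to DMSO.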

For experiment [7], the target named is Signal transducer and activator of transcription 3 (Homo sapiens) (UniProt P40763). The experiment in a line: ATG_STAT3_CIS: Attagene CIS-FACTORIAL HepG2 Assay for human Signal Transducer and Activator of Transcription 3 (STAT3) (AID 2282963). The note with it: HepG2, Attagene cis-factorial STAT3 reporter transcription; actives raise or lower the signal. In short, it runs like this:
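Cis-factorial format: endogenous transcription factors in HepG2 drive transfected reporter units. After 24 h treatment, reporter RNA was reverse-transcribed, amplified, FAM-labelled and HpaI-digested before CE analysis; activity scored in both directions against DMSO.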

A short description of experiment [8]: ATG_TA_CIS: Attagene CIS-FACTORIAL HepG2 Assay for human TA Basal Promoter (AID 2282964). To be noted: HepG2 Attagene CIS-factorial TA basal promoter reporter; actives raise or lower the signal. The method in brief:
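Background internal-marker endpoint from a 52-component HepG2 cis-reporter panel. Cells treated 24 h; reporter transcripts quantified via RT-PCR and CE fluorescence against DMSO baseline.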

A short description of experiment [9]: ATG_TCF_b_cat_CIS: Attagene CIS-FACTORIAL HepG2 Assay for human T-Cell-Factor with beta-catenin (TCF/b-cat) (AID 2282965). To be noted: HepG2 TCF/beta-catenin cis-reporter transcription, actives raise or lower the signal. In short, it runs like this:
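Endogenous transcription factor activity is captured through cis-promoter reporter constructs transiently introduced into human HepG2 liver cells. Induced reporter mRNA is measured after 24 h and fitted bidirectionally relative to DMSO.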

A short description of experiment [10]: ATG_TAL_CIS: Attagene CIS-FACTORIAL HepG2 Assay for human TAL Basal Promoter (AID 2282966).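 Note: background control endpoint measuring basal TAL promoter reporter mRNA not a specific factor.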 To be noted: HepG2 Attagene cis-factorial TAL promoter reporter; actives raise or lower the signal. In short, it runs like this:
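Endogenous transcription-factor activity is sensed in HepG2 cells through transfected cis-promoter reporter constructs. After 24 h dosing, reporter transcripts are quantified by RT-PCR and capillary electrophoresis. Gain or loss of signal is fitted relative to DMSO.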

A short description of experiment [11]: ATG_TGFb_CIS: Attagene CIS-FACTORIAL HepG2 Assay for human Transforming Growth Factor (TGF) (AID 2282967). To be noted: HepG2 Attagene CIS TGFb reporter, mRNA transcription; actives raise or lower the signal. The method in brief:
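Liver HepG2 line, cis-factorial reporter panel, 24 h dosing. Quantitation: RT-PCR products labeled with 6-FAM, cut with HpaI, resolved by capillary electrophoresis; DMSO-referenced bidirectional analysis.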

Experiment [12] is described as follows: ATG_VDRE_CIS: Attagene CIS-FACTORIAL HepG2 Assay for human Vitamin D Receptor Element (VDRE) (AID 2282968). The note with it: HepG2 VDRE cis-reporter transcription, actives raise or lower the signal. The method in brief:
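Measures endogenous factor activity through cis-element-driven reporter transcripts in transiently transfected HepG2. Cells are treated 24 h; reporter mRNA is quantified by RT-PCR and capillary electrophoresis; fitting is bidirectional.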

Experiment [13] addresses X-box-binding protein 1 (Homo sapiens) (UniProt P17861). The experiment in a line: ATG_Xbp1_CIS: Attagene CIS-FACTORIAL HepG2 Assay for human X-box Binding Protein 1 (XBP1) (AID 2282972). The note with it: HepG2 XBP1 cis-element reporter, Attagene multiplex; actives raise or lower the signal. In short, it runs like this: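 Multiplexed cis-reporter readout in transfected HepG2 liver cells. Exposure lasted 24 hours. Activity in either direction was fitted against DMSO as negative control and baseline.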

Experiment [14] is described as follows: ATG_M_19_TRANS: Attagene TRANS-FACTORIAL HepG2 Assay for M19 Transcription Factor (Internal Marker) (AID 2282974; active = hit-call score of the fitted dose curve at least 0.9, where 1 is the maximum). The note with it: HepG2 Attagene TRANS-FACTORIAL M19 internal marker reporter. In short, it runs like this:
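Cells: human HepG2, transiently transfected with multiplexed reporter transcription units. Exposure: 24 h. Detection: RT-PCR of reporter mRNA with capillary electrophoresis. Analysis: gain-of-signal vs DMSO.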

The target in experiment [15] is Estrogen receptor (Homo sapiens) (UniProt P03372). Kind of experiment: ATG_ERa_TRANS: Attagene TRANS-FACTORIAL HepG2 Assay for human Estrogen Receptor alpha (ERa) (AID 2282970; active = hit-call score of the fitted dose curve at least 0.9, where 1 is the maximum). To be noted: HepG2 Attagene TRANS ERa GAL4 reporter, mRNA. The method in brief:
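Transfected HepG2 cells carrying GAL4-UAS-driven reporter units were dosed for 24 hours. Total RNA was reverse-transcribed, reporter sequences PCR-amplified, FAM-labelled, HpaI-digested and resolved by capillary electrophoresis. Increases over DMSO control defined activity.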

Experiment [16] concerns the target Steroid hormone receptor ERR1 (Homo sapiens) (UniProt P11474). The experiment in a line: ATG_ERRa_TRANS: Attagene TRANS-FACTORIAL HepG2 Assay for human Estrogen-Related Receptor alpha (ERRa) (AID 2282971; active = hit-call score of the fitted dose curve at least 0.9, where 1 is the maximum). To be noted: HepG2 Attagene TRANS reporter, ERRa transactivation. In short, it runs like this: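 HepG2 cells were transiently transfected with multiple GAL4-UAS reporter units, then dosed with compound for 24 h. Total RNA was reverse-transcribed, reporter cDNA PCR-amplified and fluorescently labelled, and fragments resolved by capillary electrophoresis; induction was compared with DMSO.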

Experiment [17] in a line: ATG_GAL4_TRANS: Attagene TRANS-FACTORIAL HepG2 Assay for GAL4 (Internal Marker) (AID 2282976; active = hit-call score of the fitted dose curve at least 0.9, where 1 is the maximum). The note with it: HepG2 Attagene TRANS GAL4 internal marker reporter. In short, it runs like this:
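Fluorescence from capillary electrophoresis of labelled RT-PCR products quantifies reporter mRNA induction after 24 h dosing of HepG2 cells carrying transfected GAL4-UAS reporter transcription units. Vehicle DMSO serves as baseline.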

The nature of experiment [18]: ATG_PPRE_CIS: Attagene CIS-FACTORIAL HepG2 Assay for human Peroxisome Proliferator-activated Response Element (PPRE) (AID 2282958). To be noted: HepG2 PPRE cis-element reporter, Attagene transcription factor profiling; actives raise or lower the signal. The method in brief: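 Cells are first transfected transiently with the multiplexed reporter library, then dosed for 24 h. Total RNA is reverse-transcribed, amplified, fluorescently end-labeled and HpaI-cut before capillary electrophoresis; activity is fitted bidirectionally against DMSO controls.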

Records with an inconclusive call do not appear. Calls of active or inactive are those of the source. Rule for the calls, unless noted: active = hit-call score of the fitted dose curve at least 0.9, where 1 is the maximum; inactive = score below 0.9.

Chain of Transcription factor Sp1 (Homo sapiens) (P08047 whole entry, looked up): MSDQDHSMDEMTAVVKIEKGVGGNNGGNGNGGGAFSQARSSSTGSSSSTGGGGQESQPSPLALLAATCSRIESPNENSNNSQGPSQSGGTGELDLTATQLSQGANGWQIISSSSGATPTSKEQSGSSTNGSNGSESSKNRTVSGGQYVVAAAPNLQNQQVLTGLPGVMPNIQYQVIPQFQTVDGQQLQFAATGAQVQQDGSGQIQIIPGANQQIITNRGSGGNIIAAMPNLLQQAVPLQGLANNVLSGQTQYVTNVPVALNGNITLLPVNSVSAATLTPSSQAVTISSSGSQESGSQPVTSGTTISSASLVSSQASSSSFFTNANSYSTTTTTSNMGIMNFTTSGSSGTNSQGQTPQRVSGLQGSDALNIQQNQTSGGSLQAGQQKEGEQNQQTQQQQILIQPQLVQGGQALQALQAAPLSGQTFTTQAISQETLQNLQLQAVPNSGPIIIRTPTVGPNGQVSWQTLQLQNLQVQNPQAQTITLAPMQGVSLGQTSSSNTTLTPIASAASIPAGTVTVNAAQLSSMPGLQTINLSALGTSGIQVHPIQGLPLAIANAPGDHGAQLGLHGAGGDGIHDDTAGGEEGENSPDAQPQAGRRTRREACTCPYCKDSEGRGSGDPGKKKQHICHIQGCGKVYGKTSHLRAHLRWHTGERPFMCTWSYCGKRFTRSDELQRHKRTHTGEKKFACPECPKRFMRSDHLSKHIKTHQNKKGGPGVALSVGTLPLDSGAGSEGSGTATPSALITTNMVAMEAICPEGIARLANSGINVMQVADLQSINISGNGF
Chain of X-box-binding protein 1 (Homo sapiens) (P17861 whole entry, looked up): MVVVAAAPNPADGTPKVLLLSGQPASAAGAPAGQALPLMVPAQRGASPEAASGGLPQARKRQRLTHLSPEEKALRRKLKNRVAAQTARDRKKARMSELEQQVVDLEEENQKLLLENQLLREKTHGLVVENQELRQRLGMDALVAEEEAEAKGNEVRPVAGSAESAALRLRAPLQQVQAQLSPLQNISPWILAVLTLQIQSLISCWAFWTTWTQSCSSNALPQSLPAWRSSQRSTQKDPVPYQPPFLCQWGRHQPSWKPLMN
Chain of Estrogen receptor (Homo sapiens) (P03372 whole entry, looked up, the tested form may be a part): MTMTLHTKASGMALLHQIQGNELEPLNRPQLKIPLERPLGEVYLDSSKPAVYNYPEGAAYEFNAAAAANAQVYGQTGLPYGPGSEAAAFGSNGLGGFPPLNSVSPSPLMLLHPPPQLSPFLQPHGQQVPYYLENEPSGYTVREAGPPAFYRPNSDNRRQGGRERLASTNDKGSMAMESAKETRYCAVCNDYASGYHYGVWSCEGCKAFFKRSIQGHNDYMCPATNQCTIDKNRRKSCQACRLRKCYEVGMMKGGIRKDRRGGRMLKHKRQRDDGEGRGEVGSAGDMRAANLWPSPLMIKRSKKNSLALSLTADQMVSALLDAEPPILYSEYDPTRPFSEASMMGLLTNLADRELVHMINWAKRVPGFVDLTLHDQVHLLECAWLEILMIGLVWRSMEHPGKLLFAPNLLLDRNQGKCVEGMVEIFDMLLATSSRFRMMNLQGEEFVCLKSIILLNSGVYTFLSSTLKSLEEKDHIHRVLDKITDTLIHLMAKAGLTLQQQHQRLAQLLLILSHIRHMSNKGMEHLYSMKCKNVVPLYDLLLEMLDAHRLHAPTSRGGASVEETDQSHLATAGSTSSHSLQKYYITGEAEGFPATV
Chain of Signal transducer and activator of transcription 3 (Homo sapiens) (P40763 whole entry, looked up): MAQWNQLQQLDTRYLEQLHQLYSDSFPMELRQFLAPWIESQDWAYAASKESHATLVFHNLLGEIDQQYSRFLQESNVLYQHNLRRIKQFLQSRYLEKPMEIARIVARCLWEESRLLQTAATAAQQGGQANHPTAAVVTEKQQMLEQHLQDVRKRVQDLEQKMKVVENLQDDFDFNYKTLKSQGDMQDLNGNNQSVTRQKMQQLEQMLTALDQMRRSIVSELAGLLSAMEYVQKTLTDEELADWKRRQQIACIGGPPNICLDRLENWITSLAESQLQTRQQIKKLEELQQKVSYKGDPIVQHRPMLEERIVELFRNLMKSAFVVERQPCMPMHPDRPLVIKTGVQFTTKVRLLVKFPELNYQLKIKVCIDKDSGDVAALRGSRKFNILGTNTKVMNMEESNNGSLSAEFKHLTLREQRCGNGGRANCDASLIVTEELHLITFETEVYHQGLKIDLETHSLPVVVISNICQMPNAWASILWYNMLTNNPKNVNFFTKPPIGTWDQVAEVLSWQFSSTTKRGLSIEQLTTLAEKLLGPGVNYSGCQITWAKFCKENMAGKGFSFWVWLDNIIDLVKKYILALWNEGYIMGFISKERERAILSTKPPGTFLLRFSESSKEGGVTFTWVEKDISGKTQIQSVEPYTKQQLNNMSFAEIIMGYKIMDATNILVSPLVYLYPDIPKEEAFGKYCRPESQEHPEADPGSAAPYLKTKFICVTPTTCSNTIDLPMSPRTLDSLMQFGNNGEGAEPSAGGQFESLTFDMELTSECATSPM
Chain of Paired box protein Pax-6 (Homo sapiens) (P26367 whole entry, looked up): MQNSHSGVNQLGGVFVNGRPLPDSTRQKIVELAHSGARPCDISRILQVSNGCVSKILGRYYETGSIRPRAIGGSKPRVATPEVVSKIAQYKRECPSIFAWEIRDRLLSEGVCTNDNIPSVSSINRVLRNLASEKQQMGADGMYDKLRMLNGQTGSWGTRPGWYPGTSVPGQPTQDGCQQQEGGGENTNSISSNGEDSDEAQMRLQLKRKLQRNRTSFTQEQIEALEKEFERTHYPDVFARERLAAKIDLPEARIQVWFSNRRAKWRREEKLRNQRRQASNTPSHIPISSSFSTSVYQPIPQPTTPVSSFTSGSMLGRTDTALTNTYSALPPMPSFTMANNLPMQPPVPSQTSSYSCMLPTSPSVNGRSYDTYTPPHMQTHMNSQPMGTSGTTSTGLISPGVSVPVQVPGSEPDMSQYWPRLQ
Chain of Steroid hormone receptor ERR1 (Homo sapiens) (P11474 whole entry, looked up, the tested form may be a part): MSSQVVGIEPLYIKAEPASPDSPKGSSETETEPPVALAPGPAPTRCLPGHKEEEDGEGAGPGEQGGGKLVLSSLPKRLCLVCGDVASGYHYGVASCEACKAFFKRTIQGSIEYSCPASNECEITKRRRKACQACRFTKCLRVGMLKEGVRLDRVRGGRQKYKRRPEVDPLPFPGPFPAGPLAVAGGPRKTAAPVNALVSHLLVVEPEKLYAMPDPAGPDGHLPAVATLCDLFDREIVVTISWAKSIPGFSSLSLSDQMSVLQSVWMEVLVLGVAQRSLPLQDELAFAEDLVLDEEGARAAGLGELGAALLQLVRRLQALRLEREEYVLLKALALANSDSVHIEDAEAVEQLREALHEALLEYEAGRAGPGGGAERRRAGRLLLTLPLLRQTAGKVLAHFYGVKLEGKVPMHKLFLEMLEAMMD

In the case of `CCOB(OCC)OCC`, the molecule was classed as inactive in experiment [1], in experiment [2], in experiment [3], in experiment [4], in [5] and in [6]. Besides, the result in [7], in [8], in [9], in experiment [10], in [11] and in experiment [12] was inactive. In addition, the molecule was called inactive in experiment [13] and in [14].
On to `O=C(Nc1ccccc1)c1cc(Cl)ccc1O`, for which the result in [1], in experiment [4], in experiment [7], in experiment [8], in experiment [9] and in experiment [10] was inactive. Besides, the call in experiment [15] and in experiment [14] was inactive. For the same molecule, the concentration at half-maximal activity (AC50) in experiment [2] was 25.6 µM (active); in [3] it was 15.5 µM (active); in experiment [5] it was 3.65 µM (active); in [6], 5.55 µM (active); in experiment [11] it was 52.5 µM (active); in [12], 6.51 µM (active). Further, the AC50 in experiment [13] was 4.18 µM (active).
For the molecule `CCCCC(CC)COS(=O)(=O)O` (stereo not drawn), the molecule was classed as inactive in experiment [1], in experiment [3], in experiment [4], in experiment [6], in [7] and in experiment [8]. Further, the call in [9], in experiment [10], in [11], in experiment [12], in [15] and in experiment [16] was inactive. The molecule was classed as inactive in [13], in experiment [14] and in experiment [17]. The AC50 in [2] was 62.9 µM (active).
As to `CCC(C)C(=O)OC` (stereo not drawn), the outcome in [1], in experiment [2], in experiment [4], in experiment [5], in experiment [6] and in experiment [8] was inactive. The result in experiment [9], in experiment [10], in [11], in experiment [12], in experiment [16] and in [13] was inactive. Besides, in experiment [14], the molecule was called inactive.
For the molecule `CC(C)[N+](C)(CCOC(=O)C1c2ccccc2Oc2ccccc21)C(C)C`, the molecule was classed as inactive in experiment [1], in experiment [3], in experiment [4], in [5], in [6] and in experiment [7]. For the same molecule, the molecule was classed as inactive in experiment [8], in experiment [9], in experiment [10], in experiment [11], in experiment [12] and in experiment [15]. For the same molecule, the result in experiment [14] and in [17] was inactive. In addition, in experiment [18], the AC50 was 42.7 µM (active).
